Test results published in PubChem BioAssay AID1159580 (chemical genetic matrix, 2015).
Where “and” joins values, the source holds several entries; their conditions need not be identical. Identical values can stand only once. The whole screen tested about 5,500 compounds, of which about 2,000 (36%) were called active. Inconclusive results (about 18%) are left out. No stated cut-off is given here; in the data, active means normalized growth mostly below about 0.91 (no sharp cut-off); inconclusive means no clear call, values can overlap the other calls; inactive means mostly above about 0.92. This is one part of the list.

Test: chemical genetic growth profiling, strain panel (AID 1159580);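 further: tested at 20 µM; growth read once vehicle control cultures reached saturation at 30 °C; 1 = growth at the plate median or of vehicle wells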
Conditions: S. cerevisiae deletion strains, growth OD

Measured: normalized growth

c1coc(CNc2ncnc3nc[nH]c23)c1
inactive: locus YAL013W, strain DEP1, stronger effect = lower value 0.998 | locus YAL021C, strain ccr4, stronger effect = lower value 0.995 | locus YAL026C, strain drs2, stronger effect = lower value 0.997 | locus YAL030W, strain snc1, stronger effect = lower value 1 | locus YBL061C, strain skt5, stronger effect = lower value 0.997 | locus YBR009C, strain hhf1, stronger effect = lower value 0.988 | locus YBR021W, strain FUR4, stronger effect = lower value 1.02 | locus YBR023C, strain chs3, stronger effect = lower value 0.996 | locus YBR171W, strain sec66, stronger effect = lower value 0.994 | locus YBR229C, strain ROT2, stronger effect = lower value 1.01 | locus YBR231C, strain swc5, stronger effect = lower value 1 | locus YBR279W, strain paf1, stronger effect = lower value 1 | locus YCL011C, strain gbp2, stronger effect = lower value 1 | locus YCL016C, strain dcc1, stronger effect = lower value 1 | locus YCL029C, strain bik1, stronger effect = lower value 0.991 | locus YCL061C, strain MRC1, stronger effect = lower value 1.01 | locus YCL069W, strain vba3, stronger effect = lower value 0.999 | locus YCR088W, strain abp1, stronger effect = lower value 0.991 | locus YDL005C, strain med2, stronger effect = lower value 0.995 | locus YDL035C, strain GPR1, stronger effect = lower value 1.01 | locus YDL040C, strain nat1, stronger effect = lower value 0.996 | locus YDL074C, strain BRE1, stronger effect = lower value 0.997 | locus YDL101C, strain DUN1, stronger effect = lower value 0.995 | locus YDL134C, strain PPH21, stronger effect = lower value 1.01 | locus YDL185W, strain tfp1, stronger effect = lower value 0.964 | locus YDL192W, strain arf1, stronger effect = lower value 0.99 | locus YDR001C, strain nth1, stronger effect = lower value 0.993 | locus YDR069C, strain doa4, stronger effect = lower value 1 | locus YDR101C, strain arx1, stronger effect = lower value 0.996 | locus YDR137W, strain rgp1, stronger effect = lower value 0.964 | locus YDR150W, strain NUM1, stronger effect = lower value 0.992 | locus YDR159W, strain sac3, stronger effect = lower value 0.974 | locus YDR162C, strain NBP2, stronger effect = lower value 0.992 | locus YDR195W, strain ref2 0.974 | locus YDR297W, strain sur2, stronger effect = lower value 0.997 | locus YDR318W, strain mcm21, stronger effect = lower value 0.995 | locus YDR334W, strain swr1, stronger effect = lower value 1.01 | locus YDR335W, strain msn5, stronger effect = lower value 1.01 | locus YDR388W, stronger effect = lower value 1 | locus YDR392W, strain spt3, stronger effect = lower value 0.991 | locus YDR502C, strain sam2, stronger effect = lower value 1.01 | locus YEL003W, strain gim4, stronger effect = lower value 1 | locus YEL037C, strain rad23, stronger effect = lower value 0.998 | locus YEL061C, strain CIN8 (second series), stronger effect = lower value 0.997 | locus YEL061C, strain CIN8, stronger effect = lower value 0.995 | locus YER015W, strain faa2, stronger effect = lower value 1 | locus YER016W, strain bim1, stronger effect = lower value 0.99 | locus YER110C, stronger effect = lower value 0.999 | locus YER111C, strain swi4, stronger effect = lower value 0.986 | locus YER155C, strain BEM2 (second series), stronger effect = lower value 0.97 | locus YER155C, strain BEM2, stronger effect = lower value 0.999 | locus YER167W, strain BCK2, stronger effect = lower value 1 | locus YFR010W, strain ubp6, stronger effect = lower value 1 | locus YGL078C, strain dbp3, stronger effect = lower value 0.992 | locus YGL086W, strain mad1, stronger effect = lower value 1 | locus YGL167C, strain pmr1, stronger effect = lower value 1 | locus YGL173C, strain kem1, stronger effect = lower value 0.993 | locus YGL227W, strain vid30, stronger effect = lower value 0.993 | locus YGL240W, strain doc1, stronger effect = lower value 0.996 | locus YGL248W, strain PDE1, stronger effect = lower value 1.02 | locus YGL253W, strain hxk2, stronger effect = lower value 0.995 | locus YGR078C, strain PAC10, stronger effect = lower value 0.994 | locus YGR135W, strain pre9, stronger effect = lower value 0.997 | locus YGR229C, strain SMI1, stronger effect = lower value 1 | locus YGR252W, strain gcn5, stronger effect = lower value 1.19 | locus YHR013C, strain ard1, stronger effect = lower value 0.983 | locus YHR027C, strain rpn1, stronger effect = lower value 1 | locus YHR030C, strain SLT2, stronger effect = lower value 0.998 and 0.973 | locus YHR079C, strain IRE1 (second series), stronger effect = lower value 0.996 | locus YHR079C, strain IRE1, stronger effect = lower value 0.964 | locus YHR094C, strain hxt1, stronger effect = lower value 0.957 | locus YHR129C, strain ARP1, stronger effect = lower value 0.999 | locus YHR142W, strain chs7, stronger effect = lower value 0.992 | locus YHR200W, strain rpn10, stronger effect = lower value 0.986 | locus YIL066C, strain RNR3, stronger effect = lower value 1.01 | locus YIL073C, strain SPO22, stronger effect = lower value 0.978 | locus YIL125W, strain kgd1, stronger effect = lower value 0.988 | locus YIR030C, strain dcg1, stronger effect = lower value 0.998 | locus YJL092W, strain hpr5, stronger effect = lower value 0.995 | locus YJL095W, strain BCK1 (second series), stronger effect = lower value 0.994 | locus YJL095W, strain BCK1, stronger effect = lower value 0.985 and 0.986 | locus YJL115W, strain asf1, stronger effect = lower value 1 | locus YJL129C, strain trk1, stronger effect = lower value 1.02 | locus YJL134W, strain LCB3, stronger effect = lower value 0.997 | locus YJL154C, strain vps35, stronger effect = lower value 0.997 | locus YJL164C, strain tpk1, stronger effect = lower value 0.997 | locus YJL166W, strain qcr8, stronger effect = lower value 1 | locus YJL168C, strain set2, stronger effect = lower value 0.996 | locus YJL187C, strain SWE1 (second series), stronger effect = lower value 0.992 | locus YJR043C, strain POL32, stronger effect = lower value 0.985 | locus YJR066W, strain TOR1, stronger effect = lower value 0.912
